HT1080NT lethal: kills 2HG-producing HT-1080-NT fibrosarcoma cells; HT-1080-NT fibrosarcoma viability, CellTiter-Glo ATP luminescence, 48 h; 360,000 compounds, 1.6% hits; Potency, µM (series often up to 46.1 µM), for the others: top-dose activity, negative = less viability, hits mostly cytotoxic;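 further: NT is the 2HG producing partner of a matched IDH1 knockdown line; 0% = DMSO-treated cells and -100% = media-only wells without cells; nearly all actives have a fitted effect of over 55% in size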
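Luminescent CellTiter-Glo readout after 48 hours of compound exposure at 37 degrees C defined viability of HT-1080-NT cells. Activity was normalized to DMSO wells and cell-free media wells; concentration-response curves were fitted and assigned curve classes.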
HepG2 tox-1: kills HepG2 cells in TGF-b inhibitor counter-screen. 410,000 compounds, 0.76% hits. Potency, µM (highest dose often 46.1 µM), without a hit: at the highest dose activity change, negative = cytotoxicity, hits mostly cytotoxic. HepG2 CAGA-GFP viability, ATP luminescence, 18 h
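CellTiter-Glo luminescence gave cytotoxicity after 18 hours at 37 degrees C. The cells were HepG2 CAGA-GFP in 1% FBS DMEM, stimulated with 500 pg/mL TGF-beta after compound addition. %Activity was normalised to no-cell wells (complete cell-killing) and DMSO (no toxicity), and curves were fitted and classified.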
TGFb SMAD3 inh: blocks TGF-b signaling | HepG2 CAGA-GFP TGF-b/SMAD3 reporter, GFP fluorescence, 18 h; TGF-beta stimulated, 500 pg/mL final | Potency, µM (top dose mostly 46.1 µM), for the others: at the top dose activity, negative = inhibition, usual class: inhibitors | 410,000 compounds, 1.2% hits | AID 588855; further: on the % scale 0 is the no-effect control and ±100 the full control effect; nearly all actives have a fitted effect of over 65% in size
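Using HEPG2 CAGA-GFP reporter cells at 1000 cells/well, we pinned test compounds, stimulated with recombinant TGF-beta (500 pg/mL final) and measured total well GFP after 18 h.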
HT1080 IDH1KD tx: HT-1080 IDH1 knockdown cell toxicity (counter line) | HT-1080 IDH1 knockdown viability, ATP luminescence, 48 h | Potency, µM (series often up to 46.1 µM), without a hit: at the highest dose activity, negative = toxicity, most hits filed as cytotoxic | 360,000 compounds, 2% hits | AID 686971;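 further: 0% = DMSO wells and -100% = cell-free medium wells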
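After a 2 h attachment period, IDH1KD HT-1080 cells took pin-transferred compound for 48 h at 37 °C; ATP-based luminescence after 10 min room-temperature reagent incubation reported viability.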
KB-3-1 tox: kills parental KB-3-1 adenocarcinoma cells; 400,000 compounds, 1.4% hits; Potency, µM (doses to about 46.1 µM), hits mostly cytotoxic; KB-3-1 viability, CellTiter-Glo ATP luminescence, 72 h; further: on the % scale 0 is the no-effect control and ±100 the full control effect; nearly all actives have a fitted effect of over 60% in size
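Using CellTiter-Glo luminescence, growth of non-resistant KB-3-1 adenocarcinoma cells is assessed 72 h after pin-tool compound addition at 37 °C. Normalized responses across the concentration series yield fitted curves.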
KB-V1 cytotox: KB-V1 MDR subline cytotoxicity. 400,000 compounds, 3.4% hits. Potency, µM (top dose mostly 46.1 µM), usual class: cytotoxic. KB-V1 MDR cells viability, CellTiter-Glo, 72 h; further: on the % scale 0 is the no-effect control and ±100 the full control effect; nearly all actives have a fitted effect of over 60% in size
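Cytotoxicity via CellTiter-Glo luminescence after 72 h compound exposure at 37 degrees C. Cells: drug-selected KB-V1 line, DMEM phenol-red free plus 10% FBS. Compounds tested at multiple concentrations; normalized data fitted to concentration-effect curves.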
TGFb CAGA inh: TGF-b pathway inhibition, cherry-pick retest. HepG2 CAGA-GFP TGF-b reporter, GFP fluorescence, 18 h; cells stimulated with TGF-beta, 500 pg/mL. shares compounds with TGFb SMAD3 inh. Potency, µM (titrated, usually from 46.1 µM), for the others: at the top dose activity, negative = inhibition, actives largely listed as inhibitors. 1,600 compounds, 63% hits. AID 720534; further: on the % scale 0 is the no-effect control and ±100 the full control effect; nearly all actives have a fitted effect of over 65% in size
HepG2 tox-2: counter-screen for TGF-b inhibitors: cytotoxicity in HepG2 cells | shares compounds with TGFb SMAD3 inh | HepG2 CAGA-GFP viability, ATP luminescence, 18 h; cells stimulated with TGF-beta, 500 pg/mL | Potency, µM (top dose mostly 46.1 µM), for the others: top-dose activity, negative = cytotoxicity, usual class: inhibitors | 1,600 compounds, 27% hits; further: on the % scale 0 is the no-effect control and ±100 the full control effect; nearly all actives have a fitted effect of over 70% in size
CCL64 TGFb inh: orthogonal confirmation of TGF-b inhibitors in CCL64 cells; shares compounds with TGFb SMAD3 inh; CCL64 CAGA-GFP reporter, TGF-b stimulated, GFP fluorescence, 18 h; Potency, µM (titrated, usually from 46.1 µM), inactives show at the top dose activity, negative = inhibition, most hits filed as inhibitors; 1,600 compounds, 41% hits; AID 720536; further: nearly all actives have a fitted effect of over 65% in size
COP TGFb inh: blocks TGF-b signaling in HepG2 COP reporter; shares compounds with TGFb SMAD3 inh; AID 720537; HepG2 COP-GFP TGF-b reporter, GFP fluorescence, 18 h; cells stimulated by added recombinant TGF-beta; 1,600 compounds, 3% hits; Potency, µM (series often up to 46.1 µM), without a hit: at the highest dose activity, negative = inhibition, most hits filed as inhibitors; further: nearly all actives have a fitted effect of over 70% in size
Starred values were filed as active, the others as inactive; i = inactive; ? = inconclusive; . = not tested or not shown. Compounds with a hit are over-represented: about 6.6% of the library has one in this group of screens. The call rests on the fitted dose curve; in most records, active means well fitted curve in the direction sought with a large enough effect; inconclusive means small, poorly fitted or top-dose-only effect, or another doubt; inactive means no such curve, though single readings can be large; an effect the other way counts as inactive or inconclusive. Potency means the concentration at half of the fitted maximal effect.

SMILES	HT1080NT lethal	HepG2 tox-1	TGFb SMAD3 inh	HT1080 IDH1KD tx	KB-3-1 tox	KB-V1 cytotox	TGFb CAGA inh	HepG2 tox-2	CCL64 TGFb inh	COP TGFb inh
Cc1ccc(C(=O)N2CCN(c3ccc([N+](=O)[O-])c(NCc4cccnc4)c3)CC2)cc1	?	16%	?	-28%	i	?	.	.	.	.
CC(=NNc1ccccc1)C(C)=NNc1ccccc1	6%	9%	12%	16%	i	i	.	.	.	.
Cc1ccc(-c2nn(CC(=O)Nc3cccc(C(F)(F)F)c3)c(=O)c3ccccc23)cc1	.	-24%	-24%	.	i	i	.	.	.	.
N#CC1=C(N)Oc2c(oc(CO)cc2=O)C1c1ccsc1 (stereo not drawn)	0%	4%	-2%	-6%	i	i	.	.	.	.
CC1(C(=O)NCC2CCCCC2)CCN1C(=O)Cc1ccc(-c2ccccc2)cc1 (stereo not drawn)	?	-53%	?	?	i	i	-8%	-29%	?	15%
Cn1c(/C=C/c2ccc([N+](=O)[O-])o2)nc2ccccc2c1=O	?	-41%	2.2µM*	?	1.8µM*	?	?	6.5µM*	5.2µM*	?
O=c1c(Br)c(N2CCCC2)cnn1-c1ccccc1	11%	26%	-3%	0%	i	?	.	.	.	.
COc1ccc(N2CCCC2)c(NC(=O)c2ccc([N+](=O)[O-])o2)c1	-17%	-41%	5.6µM*	-12%	?	?	?	?	?	9%
CN1CC2(Cc3cc([N+](=O)[O-])ccc31)C(=O)OC(C)(C)OC2=O	.	1%	-6%	.	?	?	.	.	.	.
Cc1onc(-c2c(F)cccc2Cl)c1C(=O)Nc1nnc(C(F)(F)F)s1	?	-26%	18µM*	?	i	i	21µM*	?	?	35%
COc1ccc(CN2CCN(c3ncnc4scc(-c5ccc(F)cc5)c34)CC2)cc1	23%	-26%	11µM*	21%	i	i	21µM*	?	?	41%
O=C(NCc1cccnc1)/C(=C\c1ccc(-c2ccc(Br)cc2)o1)S(=O)(=O)c1ccccc1	9.2µM*	-98%	10µM*	5.8µM*	?	7.3µM*	5.8µM*	3.3µM*	5.2µM*	?
CCN(CC)c1ccc(Nc2nc(N3CCOCC3)c3ccccc3n2)cc1	11µM*	-94%	10µM*	?	8.2µM*	2.6µM*	?	21µM*	?	30%
O=C(CCC(=O)N1CC2CCCN2c2ccccc21)NCc1ccc(F)cc1 (stereo not drawn)	.	-8%	11%	.	i	i	.	.	.	.
O=C1OC(c2ccc(O)cc2)(c2ccc(O)cc2)c2ccccc21	-17%	-15%	-25%	?	i	i	.	.	.	.
CCN(C[C@H]1N[C@@](Cc2ccccc2)(C(=O)OC)[C@H]2C(=O)N(Cc3ccccc3)C(=O)[C@@H]12)C(=O)Nc1ccc(C)cc1	?	-13%	?	?	i	i	15µM*	-14%	?	13%
O=[N+]([O-])c1ccc(Cl)c(-c2ccc(/C=N/n3cnnc3)o2)c1	-3%	-2%	10%	6%	i	i	.	.	.	.
Cc1ccc(NC(=O)c2nc[nH]c2C(=O)NCCCNC(=O)c2[nH]cnc2C(=O)Nc2ccc(C)cc2)cc1	17%	-2%	?	15%	i	i	?	?	?	?
CC(C)(C)OC(=O)[C@H](Cc1ccccc1)NC(=O)c1nc[nH]c1C(=O)N[C@@H](Cc1ccccc1)C(=O)OC(C)(C)C	-19%	-12%	13µM*	?	16µM*	?	15µM*	?	?	39%
Cc1ccc(Cl)cc1NC(=O)c1cc2ccccc2cc1O	4.1µM*	-76%	3.5µM*	?	9.2µM*	?	2.6µM*	7.3µM*	4.1µM*	78%
CCCCn1c(SCC(=O)NCc2ccccc2)nc2ccc(N3CCOCC3)cc2c1=O	3%	-16%	-3%	-13%	i	?	.	.	.	.
Oc1ccccc1-c1n[nH]c(-c2ccccc2O)n1	?	-61%	2.8µM*	?	?	?	?	?	?	4%
CCOC(=O)C1=CCN(S(=O)(=O)c2ccc(C)cc2)C1c1cccc(Cl)c1 (stereo not drawn)	-29%	-32%	10µM*	?	?	?	23µM*	-7%	0%	-8%
CCN(C(=O)COC(=O)c1ccccc1Nc1ccccc1)c1c(N)n(Cc2ccccc2)c(=O)[nH]c1=O	-29%	-9%	18µM*	-23%	i	i	21µM*	-24%	?	8%
COc1ccc(CCNC(=O)c2ccc(Cn3c(=O)[nH]c4cc(OC)c(OC)cc4c3=O)cc2)cc1OC	.	-6%	-13%	.	i	?	.	.	.	.
c1ccn2cc(-c3ccc4c(c3)OCCO4)nc2c1	?	-82%	0%	?	?	?	.	.	.	.

High-throughput results (PubChem)
